Sm TGR inh: S. mansoni TGR enzyme inhibition; AID 485364; actives 3% (n = 360,000); Potency, µM (top dose mostly 114 µM), inactives show at the highest dose activity change, negative = inhibition, actives largely listed as inhibitors; purified TGR, DTNB reduction, TNB absorbance 405 nm; note: potency is the fitted concentration of half-maximal effect; % is set by controls: 0 for no effect and ±100 for the full control effect; nearly all actives have a fitted effect of over 60% in size
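TGR 20 nM + NADPH 100 uM (dispensed conc.), cpd preinc 15 min RT; start with NADPH (500 uM addition) then DTNB (15 mM addition). Kinetic TNB absorbance, 405 nm filter. Four-parameter Hill fit across titration.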
Shiga toxin inh: Shiga toxin inhibition; Vero cells, Shiga toxin protein synthesis inhibition reporter; inhibition, % at 38.7 µM; actives 9.2% (n = 290,000); in the data active = inhibition mostly above about 28%, no sharp cut-off; inactive = mostly below about 43%; note: 0% is about no effect
Pf growth 48h: inhibits P. falciparum growth in the first generation, 48 h | P. falciparum luciferase growth in erythrocytes, 48 h | Potency, µM (doses to about 28.7 µM), for the others: top-dose activity change, negative = inhibition, actives largely listed as inhibitors | actives 5.9% (n = 310,000); note: potency is the fitted concentration of half-maximal effect; % is set by controls: 0 for no effect and ±100 for the full control effect
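Erythrocytes infected with P. falciparum carrying an integrated firefly luciferase reporter (2% hematocrit, 0.1% parasitemia final) were exposed to compounds in RPMI 1640 with 0.5% Albumax at 37 C, 5% CO2. Growth inhibition was scored as reduced luminescence.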
NS1 function inh: blocks influenza NS1 protein function. Potency, µM (highest dose often 46.1 µM), inactives show at the highest dose activity, positive = more growth. actives 0.4% (n = 270,000); calls by dose curve; note: potency is the fitted concentration of half-maximal effect; actives are rising curves; nearly all actives have a fitted effect of over 50% in size
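In this qHTS, NS1 from influenza A is expressed in budding yeast, where it slows growth. Cells are switched from glucose to 2% galactose medium (pH 6.0, -URA), treated with compound, and growth recovery is read at OD600.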
Cycloheximide cs: counter-screen for Shiga toxin inhibitors: cycloheximide protein synthesis inhibition; actives 12% (n = 300,000); max response, %; cell reporter, cycloheximide protein synthesis inhibition counterscreen; in the data active = max response mostly above about 13%, no sharp cut-off; inactive = mostly below about 14%; note: read at 38.3 µM for the half of the compounds with a filed dose; 0% is about no effect
Pf growth 96h: inhibits malaria parasite growth, 96 h; P. falciparum luciferase reporter growth, 96 h; Potency, µM (highest dose often 28.7 µM), inactives show at the highest dose activity change, negative = inhibition, usual class: inhibitors; actives 6.9% (n = 320,000); AID 504834; note: potency is the fitted concentration of half-maximal effect; % is set by controls: 0 for no effect and ±100 for the full control effect
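Cell-based qHTS: luciferase-tagged P. falciparum in erythrocytes (2% hematocrit, 0.05% parasitemia final) incubated with compounds for 96 hours, 37 C, 5% CO2; luciferase detection reagent then added and luminescence measured.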
The depositor's hits bear a star; i = inactive; ? = inconclusive; . = no result given. Only some compounds are listed: those with a hit (about 21% of all), similar ones and a draw of the others. Unless noted, calls come from the whole dose curve; as a rule, active = well fitted curve in the direction sought with a large enough effect; inconclusive = small, poorly fitted or top-dose-only effect, or another doubt; inactive = no such curve, though single readings can be large; an effect the other way counts as inactive or inconclusive.

SMILES	Sm TGR inh	Shiga toxin inh	Pf growth 48h	NS1 function inh	Cycloheximide cs	Pf growth 96h
CN1CCC(OC(=O)COc2ccccc2)CC1	5%	-22	9%	8%	-1	12µM*
Cc1[nH]c2ccc(C(=O)NCc3ccccn3)cc2c1C	-13%	55*	-22%	-4%	29*	?
CCn1c(/C=C/N(C(C)=O)c2ccccc2)[n+](CC)c2ccc(Cl)cc21	1%	-13	2.1µM*	1%	-5	38%
O=C1/C(=C/c2ccc(O)cc2)SC(=S)N1CC1CCCO1 (stereo unspecified)	0%	40*	-27%	-4%	36*	?
CCOC(=O)c1sc2nc(-c3ccccc3)ccc2c1N	-4%	67*	85%	-7%	92*	-1%
CCOc1cc(C(=O)NC2CC(C)(C)NC(C)(C)C2)cc(OCC)c1OCC	30%	2	0%	10%	-1	0%
O=C(Nc1ccon1)c1ccc(OC2CCCC2)cc1	-1%	92*	-14%	-18%	64*	5.2µM*
COc1ccc(CNC(=O)C/C(C)=N/NC(=O)C23CC4CC(CC(C4)C2)C3)cc1	-36%	53*	-10%	-1%	29*	47%
CC(=O)Nc1ccc(S(=O)(=O)NCCc2csc3nc(-c4cccc(C)c4)nn23)cc1	0%	.	.	.	.	.
NS(=O)(=O)c1ccc(N=Nc2nc3[nH]c(=O)[nH]c(=O)c3[nH]2)cc1	.	.	.	13%	.	.
Cc1cccc(C(=O)OC2CCOC2=O)c1O (stereo unspecified)	-1%	32	5%	-4%	-2	18%
Cn1nc(C(F)(F)F)c(-c2cccc(C(F)(F)F)c2)c1NC(=O)c1ccco1	3%	13	?	3%	-2	-20%
Cc1cccc(-c2noc(-c3ccc(NCc4cccnc4)c([N+](=O)[O-])c3)n2)c1	0%	.	.	.	.	.
COc1ccc(/C=C(/NC(=O)/C=C/c2ccccc2)C(=O)O)cc1	0%	-6	16%	.	-1	50%
O=C(CSc1nnc(CCc2ccccc2)n1-c1ccc(Cl)cc1)NCc1ccccc1	-1%	-14	.	-2%	-5	?
CC(C)Oc1ccc(CN2CCC(n3nccc3NC(=O)CCc3ccccc3)CC2)cc1	-22%	-7	?	-4%	6	-14%
O=C(CSc1nnc(CCc2nc3ccccc3[nH]2)n1-c1ccccc1)NCc1ccco1	-17%	-2	-15%	-4%	5	?
O=C(C1COc2ccccc2O1)N1CCc2ccccc21 (stereo unspecified)	-8%	67*	54%	-1%	68*	34%
CCOC(=O)Cn1nnc(-c2ccccc2)n1	-3%	11	-15%	-2%	-3	?
O=C(c1cccs1)N1CCN(C23CC4CC(CC(C4)C2)C3)CC1	-7%	-15	1%	-48%	-1	7%
COc1ccc(Cn2c(=O)c3oc4ccccc4c3n(Cc3cccc(C(F)(F)F)c3)c2=O)cc1	5%	.	.	.	.	.
N#Cc1nc(Nc2cccc(Cl)c2)c2ncn(C3CCCC3)c2n1	1%	.	-6%	.	.	?
O=C(CCCOc1ccccc1)N1CCCc2ccccc21	4%	132*	0%	-22%	49*	15%
COc1ccc(/C=N/OCC(=O)Nc2nc3ccccc3s2)cc1OC	8%	13	24%	2%	20*	-5%
O=C(Cn1cnc2ccccc2c1=O)c1ccc2c(c1)OCCO2	-27%	70*	200%	-66%	50*	i
CCCCCCN(CCCCCC)C(=O)Cc1c(-c2ccc(F)cc2)[nH]c2ccccc12	-3%	.	5.9µM*	-10%	.	?
CC1CCCC(C)N1/N=C/c1ccc(Cl)cc1 (stereo unspecified)	0%	3	.	10%	-2	-1%
OC(c1ccccc1)(c1ccc(F)cc1)C(c1ccccc1)N1CCOCC1 (stereo unspecified)	10%	-8	38%	-21%	7	6.6µM*
COc1ccc(Cl)cc1NC(=S)N1CCN(C(=O)c2ccco2)CC1	2%	-9	5%	-9%	-4	?

High-throughput results from PubChem.
